# Screen size: about 2,100 compounds; about 760 (36%) were called active. Not all results are given here. Values without a mark were called inactive.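 Rule for the calls: active = thallium-flux fluorescence traces judged by eye to show enhanced or reduced glutamate response, manual score 1 or -1, so both directions (some results past the limit were not filed as active); inactive = the rest, including fluorescent or raised-baseline compounds.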
# Test: thallium influx changes without GIRK channels – cell-based, HEK-293 rmGlu8, no GIRK, thallium flux, counter-screen for GIRK activator project, confirmation (AID 623868);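 note: extra codes mark interference with 3 for fluorescent and 4 for baseline rise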
# Settings: thallium flux fluorescence, at 10 µM, actives lie on both sides, codes: 1 enhancer, -1 blocker, 0 none, thallium stimulus containing EC20 glutamate
row,Compound,manual score
1,CC1Cc2ccccc2N1C(=S)NC(=O)c1ccc(Cl)cc1Cl (centres undefined),1 (active)
2,O=c1c2cc(Cl)ccc2[nH]c(=S)n1Cc1cccs1,1 (active)
3,Cc1cccc(OCC(=O)NC(=S)Nc2ccccc2N2CCOCC2)c1,0
4,O=C(N/N=C(\c1ccccc1)c1cccnc1)C(O)(c1ccccc1)c1ccccc1,-1 (active)
5,Cc1ccc(N=C2CCCN2Cc2ccccc2)c(C#N)c1,-1 (active)
6,CON(c1nc(Cl)nc(N(C)C)n1)S(=O)(=O)c1ccccc1Cl,0
7,CN(C)C(=O)CSc1cccc2cccnc12,0
8,N=c1c2c(-c3ccccc3)c(-c3ccccc3)n(Cc3ccccc3)c2ncn1CCCO,0
9,CN(C)S(=O)(=O)N(CC(=O)Nc1ccc2ccccc2c1)c1ccccc1,0
10,CN(CC(=O)Nn1cnnc1)S(=O)(=O)c1ccc(Br)cc1,0
11,CCCCOC(=S)NC(=O)c1sc2ccccc2c1Cl,1 (active)
12,Cc1ccc(C(=O)Nc2nc(-c3ccccc3)c(-c3ccccc3)o2)cc1,1 (active)
13,Cc1nc2nc(Cc3ccccc3)[nH]n2c(=O)c1Cc1ccccc1,0
14,CCCCn1c(NC(=O)c2ccccc2Cl)c(C#N)c2nc3ccccc3nc21,0
15,Cc1ccc2c(Cl)cc(Cl)c(OCC(=O)NCc3ccco3)c2n1,1 (active)
16,COc1ccccc1C(c1nnnn1CCc1ccccc1)N1CCCCCC1 (centres undefined),0
17,Cc1ccc(C(=O)NC(=S)Nc2ccccc2C(F)(F)F)cc1,1 (active)
18,Cc1ccc(NC2CC(=O)N(CCc3ccccc3)C2=O)cc1 (centres undefined),0
19,Cc1cc2cc3c(cc2nc1SCC(=O)N1CCN(C(=O)c2ccco2)CC1)OCO3,-1 (active)
20,O=c1c(-c2ccc(Cl)cc2)[n+]([O-])c2ccccc2n1O,1 (active)
21,COc1cc2cnncc2cc1OC,0
22,CC1CCCN(C(C(=O)Nc2ccc3c(c2)OCO3)c2ccccc2)C1 (centres undefined),-0.5
23,O=C(NC(=S)Nc1ccccc1N1CCCC1)c1ccc([N+](=O)[O-])cc1,1 (active)

row,Compound,manual score
1,O=c1cc(CN2CCOCC2)nc(C2CC2)[nH]1,0
2,Cc1nc2c(-c3ccccc3)c(C)[nH]n2c(=O)c1Cl,0
3,COc1ccc(S(=O)(=O)NCCCCCC(=O)NCCCN2CCOCC2)cc1,0
4,COc1ccc(NC(=O)NC(C)c2ccncc2)cc1OC (centres undefined),0
5,CC(C)(C)C1CCc2c(C(=O)N/N=C/c3cccs3)csc2C1 (centres undefined),0
6,CCc1ccc(NCc2cc3c(C)nn(-c4ccccc4)c3[nH]c2=O)cc1,0
7,Cc1cc(=S)[nH]c2c(C)cccc12,1 (active)
8,O=C(CSc1nc2ccccc2c(=O)n1CC1CCCO1)N1CCN(c2ccccc2)CC1 (centres undefined),0
9,COc1cccc(/C=N/n2c(=S)n(C)c3ccccc32)c1OC,0
10,O=C(COc1ccc(Br)cc1Br)NC(=S)N1CCCc2ccccc21,0.5
11,N#CC1(Cc2ccc([N+](=O)[O-])cc2)c2ccccc2C=CN1C(=O)c1ccccc1 (centres undefined),0
12,COC(=O)C1=NN(C(=O)c2ccc(Cl)cc2)C(O)(c2ccccc2)C1 (centres undefined),1 (active)
13,O=C(COC(=O)CCC1CCCC1)Nc1nc2c(F)c(F)c(F)cc2s1,0
14,CCN1CCN(CCCOc2ccc(-c3ccccc3)cc2)CC1,0
15,Cc1oncc1C(=S)Nc1ccccc1,0
16,CCNc1nnc(-c2ccc(C)cc2)o1,0
17,COc1ccc(C(=O)N/N=C/c2ccc3cccc(OCc4ccccc4)c3n2)cc1,1 (active)
18,CCCN(CCC)C(=S)NC(=O)c1ccc(-c2ccccc2)cc1,1 (active)
19,CCN=c1scc(-c2ccco2)n1/N=C/c1ccc(O)cc1,0
20,O=C(NC1CC1)c1ccc(CSCc2cccc(F)c2)o1,0
21,CC1CCCN(S(=O)(=O)c2ccc(C(=O)Nc3nnc(-c4ccccc4Cl)o3)cc2)C1 (centres undefined),1 (active)
22,C=CCn1c(=S)[nH]c2sc3c(c2c1=O)CCC3,1 (active)
23,CCOC(=O)CSc1nnc(-c2ccccc2OC)o1,-1 (active)

row,Compound,manual score
1,CC(=O)Nc1ccc(S(=O)(=O)NC(C(=O)O)C2=CCC=CC2)cc1 (centres undefined),0
2,CNC(=S)N/N=C1\C(=O)c2cccc3cccc1c23,1 (active)
3,CN1C=CC2=C(C#N)C(N)C(C#N)(C#N)[C@H](c3ccccc3)[C@H]2C1 (some centres undefined),3
4,CC1CCN(C(C(=O)Nc2ccc3c(c2)OCO3)c2ccccc2)CC1 (centres undefined),0
5,CC(C)c1nc(N2CCN(C(=O)c3ccccc3)CC2)c(C#N)c2c1COC(C)(C)C2,0
6,CCOC(=O)c1c(-c2ccccc2)csc1NC(=S)NC,1 (active)
7,O=C1Nc2ccccc2C12OCC1(CO2)COC2(OC1)C(=O)Nc1ccccc12 (centres undefined),0
8,Cn1nc(C(F)(F)F)c2cc(NC(=O)OCc3ccc(F)cc3)sc21,0
9,Fc1cccc2sc(Nc3nnc(-c4ccccc4)o3)nc12,1 (active)
10,CCCCN(C)S(=O)(=O)c1ccc(C(=O)Nc2nnc(-c3cccs3)o2)cc1,1 (active)
11,O=C(O)c1oc2ccccc2c1CSc1ccccn1,0
12,CC(C)CC(=O)NC(=S)Nc1nc(-c2cccc3ccccc23)cs1,0
13,COc1cccc2sc(Nc3nnc(-c4cccs4)o3)nc12,1 (active)
14,S=c1[nH]nc(-c2cc3c(s2)-c2ccccc2CC3)o1,1 (active)
15,CCOC(=O)C1CCN(C(=O)N(C)C)CC1,0
16,COc1ccc(-c2nc(C#N)c(NCCCN(C)C)o2)cc1OC,0
17,CCCn1c(=N)n(CC(O)COc2cccc(C)c2)c2ccccc21 (centres undefined),0
18,C=CCNC(=S)Nc1sc2c(c1C(=O)OCC)CC(C)(CC)OC2 (centres undefined),1 (active)
19,CC(C)Oc1ccccc1C1Nc2ccccc2C(=O)N1c1ccc2c(c1)OCCO2 (centres undefined),0
20,Clc1ccc2[nH]c3c(NCC4CCCO4)ncnc3c2c1 (centres undefined),0
21,O=C(COC(=O)C1CC2C=CC1C2)Nc1ccc2c(c1)OC(F)(F)O2 (centres undefined),0
22,Clc1ccccc1-c1nnc2sc(CCc3ccccc3)nn12,0
23,CCC/C(=N/NC(=O)c1cccc(Cl)c1)c1ccccc1,1 (active)

# Source: PubChem BioAssay AID623868 (Vanderbilt High Throughput Screening Facility, 2012)
